AmpC inh no detg = AmpC beta-lactamase inhibition without detergent | AmpC nitrocefin hydrolysis, absorbance 480 nm, 0.0001% Triton | Potency, µM (doses to about 57.1 µM), inactives show top-dose activity change, negative = inhibition, hits mostly inhibitors | actives 0.52% (n = 330,000) | AID 485341;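 further: plate controls were no compound for no effect and no enzyme for full effect; nearly all actives have a fitted effect of over 20% in size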
Target sequence (P00811 whole entry, looked up): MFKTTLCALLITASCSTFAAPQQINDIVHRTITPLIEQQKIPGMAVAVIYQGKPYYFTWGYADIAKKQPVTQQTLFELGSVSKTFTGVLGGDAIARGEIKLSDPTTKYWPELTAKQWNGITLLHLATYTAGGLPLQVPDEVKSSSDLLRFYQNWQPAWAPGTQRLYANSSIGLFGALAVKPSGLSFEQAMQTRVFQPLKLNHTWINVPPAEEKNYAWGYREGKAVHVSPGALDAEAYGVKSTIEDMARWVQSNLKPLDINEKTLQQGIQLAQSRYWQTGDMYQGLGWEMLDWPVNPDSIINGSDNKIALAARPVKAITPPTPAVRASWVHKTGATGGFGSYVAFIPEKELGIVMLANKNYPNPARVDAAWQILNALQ
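AmpC (5.3 nM in the dispensed reagent) in 20 mM phosphate pH 7.0 with 0.01% (detergent screen) or 0.0001% Triton X-100 was preincubated with compounds for 15 min at room temperature. Nitrocefin was then added from an 800 uM solution, and hydrolysis was followed at 480 nm.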
AmpC detergent = blocks E. coli AmpC beta-lactamase in detergent assay; Potency, µM (highest dose often 114 µM), without a hit: at the top dose activity change, negative = inhibition, hits mostly inhibitors; actives 0.041% (n = 370,000); AmpC hydrolysis of nitrocefin, absorbance 480 nm, 0.01% Triton; AID 485294; P00811;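 further: 0% = no-compound wells and -100% = no-enzyme wells; nearly all actives have a fitted effect of over 25% in size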
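AmpC (5.3 nM in the dispensed reagent) in 20 mM phosphate pH 7.0 with 0.01% (detergent screen) or 0.0001% Triton X-100 was preincubated with compounds for 15 min at room temperature. Nitrocefin was then added from an 800 uM solution, and hydrolysis was followed at 480 nm.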
RE007 growth inh = less growth of the S. pombe RE007 Vpr strain | S. pombe RE007 Vpr strain, BacTiter-Glo ATP luminescence, 24 h | Potency, µM (titrated, usually from 92.2 µM), for inactives: at the highest dose activity change, negative = less growth, hits mostly inhibitors | actives 0.21% (n = 360,000); active means well fitted falling curve with a large enough effect; inconclusive means small, poorly fitted or top-dose-only effect; inactive means no such curve, though single readings can be large or run the other way; further: nearly all actives have a fitted effect of over 50% in size
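Fission yeast RE007 carrying one integrated HIV-1 vpr copy, seeded at OD 0.01 in PMG+AL medium with 23 nL pinned compound. Grown 24 h at 30 degrees; viability read by BacTiter-Glo luminescence after 5 min.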
Sm TGR inh = inhibitors of Schistosoma mansoni thioredoxin glutathione reductase. Q962Y6. AID 485364. Potency, µM (titrated, usually from 114 µM), for the others: top-dose activity change, negative = inhibition, usual class: inhibitors. purified TGR, DTNB reduction, TNB absorbance 405 nm. actives 3% (n = 360,000); further: nearly all actives have a fitted effect of over 60% in size
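First, TGR (20 nM dispensed) and NADPH were mixed with compound. Second, a 15 min room-temperature incubation followed. Third, further NADPH and then DTNB were added to start the reaction. Finally, TNB absorbance was monitored kinetically.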
AMA1 RON2 block = AMA1-RON2 (P. falciparum) interaction inhibition; AlphaScreen AMA1-biotinylated RON2 peptide binding; Potency, µM (titrated, usually from 58.2 µM), inactives show top-dose activity change, negative = inhibition, actives largely listed as inhibitors; actives 0.2% (n = 360,000); AID 720542;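 further: 0% = vehicle wells and -100% = peptide control; nearly all actives have a fitted effect of over 45% in size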
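AMA1 (3D7) with his tag at 25 nM final met compounds first, then biotinylated RON2 peptide at 25 nM; detection used donor plus acceptor beads, 10 µg/mL apiece, read by AlphaScreen after 30 min at room temperature.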
The depositor's hits bear a star; ? = inconclusive; . = not tested or not shown; [ ] = dose if it differs, or a comment. Shown are actives, neighbours in structure and some others; about 3.2% of the full set was active somewhere. Unless noted, the call rests on the fitted dose curve; in most records, active means well fitted curve in the direction sought with a large enough effect; inconclusive means small, poorly fitted or top-dose-only effect, or another doubt; inactive means no such curve, though single readings can be large; an effect the other way counts as inactive or inconclusive. Unless noted, on the % scale 0 is the no-effect control and ±100 the full control effect; potency means the concentration at half of the fitted maximal effect.

SMILES | AmpC inh no detg | AmpC detergent | RE007 growth inh | Sm TGR inh | AMA1 RON2 block
O=S(=O)(Nc1ccc(S(=O)(=O)N2CCCCC2)cc1)c1ccc(Br)s1 | -40.3% | -7.1% | 6.5% | 6.31µM* | 1.0%
CCOc1ccc(CC(=O)C2C(=O)CC(C)(C)CC2=O)cc1OCC | 2.4% | ? | -6.1% | 12.6µM* | 10.1%
O=C(C[n+]1cn(C(F)F)c2ccccc21)c1ccc(OC(F)F)cc1 | -25.3% | -2.1% | 0.2% | 7.08µM* | 25.3%
Cc1nn(-c2ccccc2)c(N)c1N=Nc1ccc2ccccc2c1 | 22.6% | -6.2% | -0.7% | 18.1% | 22.4µM*
C=C(C)CSc1cc(C)c(C#N)c2nc3ccccc3n12 | -2.1% | 8.5% | -3.4% | 3.16µM* | 10.2%
O=C(Nc1ccc2nc(SCC(=O)N3CCCC3)sc2c1)c1cccc(Br)c1 | . | -0.3% | . | -0.4% | .
Cc1nnc(SCc2nc3sc4c(c3c(=O)[nH]2)CCCC4)n(N)c1=O | -30.9% | -7.1% | -7.6% | 14.1µM* | -12.4%
CC(=O)NC(Cc1c[nH]c2ccccc12)C(=O)OCC(=O)Nc1ccc2c(c1)OCO2 (stereo not given) | 2.7% | -8.0% | 1.8% | 10µM* | -6.4%
C#CC[N+](C)(C)CC#Cc1ccc(Cl)cc1 | -1.6% | ? | 3.4% | 39.8µM* | -0.8%
CCN(C(=O)C1CCC(CNS(=O)(=O)c2cccc3nsnc23)CC1)c1ccccc1 (stereo not given) | . | 0.7% | . | 3.8% | .
CC(C)c1ccc(OCC(=O)NCC(c2ccc(Cl)cc2)N2CCOCC2)cc1 (stereo not given) | . | 6.7% | . | -5.4% | .
C=CCNC(=O)c1ccccc1NC(=O)C1CC(=O)N(C(C)C)C1 (stereo not given) | -9.3% | 2.1% | 5.0% | 17.8µM* | 4.2%
COc1cc(C(C2=C(O)CC(C)(C)CC2=O)C2C(=O)CC(C)(C)CC2=O)cc(OC)c1OC (stereo not given) | -15.7% | -7.3% | 2.3% | 15.8µM* | 14.0%
Cc1ccc(-c2nn(-c3ccccc3)cc2/C=C/C(=O)Nc2nccs2)cc1 | -15.3% | 4.8% | -20.2% | -5.9% | 1.7%[11.6 µM]
CCc1nc2ccc(C(=O)Nc3ccc(OC)c(OC)c3)cn2c1N(C)Cc1nccs1 | . | . | ? | . | -6.1%
CN(CCOC(=O)/C=C/c1ccco1)Cc1ccccc1 | -10.9% | 6.1% | -4.2% | 2.51µM* | -10.7%
O=C(Cn1c(=O)n(-c2ccccc2Cl)c(=O)c2sc3ccccc3c21)N1CCCC1 | . | -3.9% | . | -8.0% | .
CCc1ccccc1NC(=O)c1ccc2c(c1)nnn2C1CCCC1 | . | 0.1% | . | 0.3% | .
O=C1c2cccc3c([N+](=O)[O-])ccc(c23)C(=O)N1c1nccs1 | -16.8% | -0.7% | ? | 1.78µM* | -8.5%
COc1cc(C2N=C(N)Nc3nc4ccccc4n32)ccc1OCC(=O)O (stereo not given) | . | -3.7% | . | 8.2% | .
Cc1cc2n(n1)CCCN2C(=O)Nc1ccccc1F | . | -7.6% | . | -6.7% | .
Cc1ccc(N(CC2CO2)S(=O)(=O)c2ccc(C)cc2)cc1 (stereo not given) | 4.2% | 9.2% | 6.8% | ? | -6.5%
Cc1ccc2cc3c(NC(=O)c4ccco4)nn(C)c3nc2c1 | 129.5% | -0.4% | 6.1% | 50.1µM* | 6.3%
Cc1c(NC(=O)/C=C/c2cn(-c3ccccc3)nc2-c2ccc(F)cc2)c(=O)n(-c2ccccc2)n1C | -16.3% | -2.6% | 3.0% | 3.16µM* | -3.3%
CCCCN1C(=O)CC(Sc2ccccc2C(=O)O)C1=O (stereo not given) | -15.5% | 0.7% | -13.5% | 20µM* | 18.6%
N#Cc1cccc(NC(=O)c2cc3c(s2)-c2ccc(Cl)cc2SC3)c1 | . | -8.4% | . | -2.6% | .
O=C(CC(c1ccco1)C1CCCCC1=O)c1ccco1 (stereo not given) | -27.0% | ? | 11.6% | 50.1µM* | -9.4%
COc1ccc(S(=O)(=O)N(CC(=O)N(C)Cc2ccccc2)c2ccc(Cl)cc2)cc1 | . | 9.6% | . | 15.6% | .
CC1c2cccn2CCN1S(=O)(=O)c1ccccc1 (stereo not given) | -24.7% | -5.1% | -19.3% | 39.8µM* | -8.4%
O=[N+]([O-])/C(=C\Nc1ccc(F)cc1F)S(=O)(=O)c1ccccc1 | -16.5% | ? | 15.0% | 10µM* | 14.0%

Compound activity deposited in PubChem by National Center for Advancing Translational Sciences (NCATS).
